High-throughput results (PubChem BioAssay)
The list is not random: actives were taken first. Their share in the collection is about 1.4%.
IDE inh: inhibitors of human insulin-degrading enzyme in cells; HEK cells, FAbetaB cleavage, fluorescence polarization; inhibition, % at 5.59 µM; hit rate 0.41% among 320,000;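 active means percent inhibition above the average of all tested compounds plus 3 SD, set per screening campaign, cut at about 16% in these data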;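 further: IDE supplied by intact live HEK cells; FP after avidin binding of uncleaved biotin substrate so inhibition keeps polarization high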
IDE act: boosts human insulin-degrading enzyme activity in HEK cells | activation, % at 5.96 µM | hit rate 0.073% among 340,000 | AID 493087 | FAbeta-B cleavage, fluorescence polarization; 0% vehicle, 100% cell-free pure enzyme wells | P14735;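 active means activation above the mean of all tested compounds plus 3 SD, set per screening campaign, cut at about 17% in these data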
HNF4A DNA FP: change in binding of human HNF4 alpha to DNA; P41235; hit rate 0.3% among 360,000; HNF4a-FITC DNA binding, fluorescence polarization, 1 h; activity change, % at 10 µM; in the data active means activity change above about 30%, passing the limit was not always enough
Target sequence (P41235 whole entry, looked up): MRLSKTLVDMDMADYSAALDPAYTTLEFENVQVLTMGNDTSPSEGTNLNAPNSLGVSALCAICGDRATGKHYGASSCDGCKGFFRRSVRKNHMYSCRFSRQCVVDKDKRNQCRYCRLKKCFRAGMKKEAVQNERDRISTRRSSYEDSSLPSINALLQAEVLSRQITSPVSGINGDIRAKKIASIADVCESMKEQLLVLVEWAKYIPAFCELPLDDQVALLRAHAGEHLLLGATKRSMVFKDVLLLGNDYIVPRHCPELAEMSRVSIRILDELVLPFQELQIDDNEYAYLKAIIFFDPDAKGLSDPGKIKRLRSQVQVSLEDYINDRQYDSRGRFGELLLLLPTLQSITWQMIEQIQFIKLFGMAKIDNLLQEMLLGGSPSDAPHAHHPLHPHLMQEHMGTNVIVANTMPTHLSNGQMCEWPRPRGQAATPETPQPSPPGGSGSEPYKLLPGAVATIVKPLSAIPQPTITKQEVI
CRFBP-R2 agonist: CRF-BP/CRF-R2 complex agonism; activation, % at 13.2 µM; AID 588473; HEK293 CRF-R2/CRF-BP, calcium dye fluorescence (FLIPR); percent of saturating CRF peptide response; hit rate 0.46% among 350,000;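 active means activation of at least 50%, plus an integration ratio under a set limit after plate pattern correction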
TPT1 inh: C. albicans TPT1 enzyme inhibition | hit rate 0.81% among 300,000 | AID 1962 | inhibition, % at 5 µM | recombinant caTPT1, FP RNA substrate dephosphorylation;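 active means inhibition above the mean of all tested compounds plus 3 SD, set per screening campaign, cut at about 24% in these data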
A number is an active result.

`CCC1(C)Cc2c(sc(NC(=S)NC(=O)c3ccccc3)c2C#N)CO1` (configuration not stated) gave IDE inh inactive, IDE act inactive, HNF4A DNA FP inactive, CRFBP-R2 agonist inactive and TPT1 inh inactive.
`CN1/C(=C/C(=O)c2ccc(Cl)cc2)Sc2cc3c(cc21)OCO3` gave IDE inh inactive, IDE act inactive, HNF4A DNA FP 45, CRFBP-R2 agonist inactive and TPT1 inh inactive.
For S=C(NCCCN1CCOCC1)N1CCN(c2nc(-c3ccc(Cl)cc3)cs2)CC1 the results were IDE inh 23.3, IDE act inactive, HNF4A DNA FP inactive, CRFBP-R2 agonist inactive and TPT1 inh inactive.
`CCOC(=O)C1CCN(Cc2nc(-c3ccc(OC)c(OC)c3)no2)CC1` gave IDE inh inactive, IDE act inactive, HNF4A DNA FP inactive, CRFBP-R2 agonist inactive and TPT1 inh inactive.
For Cc1cccc(C)c1NC(=O)CSc1nnc(C)n1CC1CCCO1 (configuration not stated) the results were IDE inh inactive, IDE act inactive, HNF4A DNA FP 115, CRFBP-R2 agonist inactive and TPT1 inh inactive.
CC(C)c1nc2c(c(=O)c3ccccc3n2C)c(=O)n1CCc1ccccc1 was read as IDE inh inactive, HNF4A DNA FP inactive, CRFBP-R2 agonist 72 and TPT1 inh inactive.
Screening N#Cc1ccc(CC(=O)c2ccccc2)[nH]c1=O returned IDE act inactive, HNF4A DNA FP inactive and CRFBP-R2 agonist 58.
Screening Clc1cccc(-c2nc3ccc(Br)cn3c2Cc2ccsc2)c1 returned HNF4A DNA FP 35.
`COc1cc([N+](=O)[O-])cc(/C=C2/SC(=S)N(Cc3ccccc3)C2=O)c1O` gave IDE inh inactive, IDE act inactive, HNF4A DNA FP 42, CRFBP-R2 agonist inactive and TPT1 inh inactive.
CN1CCC(N(C)C(=O)c2sc3cc(F)ccc3c2Cl)CC1 was read as IDE inh inactive, IDE act inactive, HNF4A DNA FP 100, CRFBP-R2 agonist inactive and TPT1 inh inactive.
Screening Cn1c2ccccc2c(=O)c2c(=O)n(C3CCCCC3)c(-c3cccs3)nc21 returned IDE inh inactive, IDE act inactive, HNF4A DNA FP inactive, CRFBP-R2 agonist 116 and TPT1 inh inactive.
For CCN(CC)S(=O)(=O)c1cccc(NC(=O)CN2C(=O)NC3(CCC(C)CC3)C2=O)c1 (configuration not stated) the results were IDE act inactive, HNF4A DNA FP inactive and CRFBP-R2 agonist inactive.
For CSc1ccc(CN2CCN(S(=O)(=O)Cc3ccccc3)CC2)cc1 the results were IDE inh inactive, IDE act inactive, HNF4A DNA FP inactive, CRFBP-R2 agonist inactive and TPT1 inh inactive.
COC(=O)c1ccc(COC(=O)C2CCN(S(=O)(=O)c3ccc(C)c(C)c3)CC2)o1 was read as IDE inh inactive, IDE act inactive, HNF4A DNA FP inactive, CRFBP-R2 agonist inactive and TPT1 inh inactive.
`CN1/C(=C/C=C/c2n(C)c3cc([N+](=O)[O-])c([N+](=O)[O-])cc3[n+]2C)C(C)(C)c2ccccc21` gave HNF4A DNA FP 95 and CRFBP-R2 agonist inactive.
CC(=O)C[C@@H]1SC[C@H](c2ccccc2)N1S(=O)(=O)c1ccc(C)cc1 was read as HNF4A DNA FP inactive.
For Cc1ccc(Cn2nc(C)c(C(=O)N3CCN(S(=O)(=O)/C=C/c4ccccc4)CC3)c2C)cc1 the results were IDE inh inactive, IDE act 33, HNF4A DNA FP inactive and CRFBP-R2 agonist inactive.
For CCOC(=O)c1ccc(NC(=O)c2cccc3c2C(=O)N(CC2CCCO2)C3)cc1 (configuration not stated) the results were IDE inh inactive, IDE act inactive, HNF4A DNA FP inactive, CRFBP-R2 agonist 82 and TPT1 inh inactive.
Screening Cc1ccc(S(=O)(=O)NCc2ccncc2)c(C)c1C returned IDE inh inactive, IDE act inactive, HNF4A DNA FP inactive, CRFBP-R2 agonist 53.2 and TPT1 inh inactive.
For CC(C)(C)NC(=O)C(C1CC1)n1c(=O)c(-c2ccco2)nc2ccccc21 (configuration not stated) the results were HNF4A DNA FP inactive.
Screening CCCCCCCCCC(=O)OCC(O)CO (configuration not stated) returned IDE inh inactive, IDE act inactive, HNF4A DNA FP inactive, CRFBP-R2 agonist inactive and TPT1 inh inactive.
O=S(=O)(/C=C/c1ccccc1)N1CCOCC1 was read as IDE inh inactive, IDE act inactive, HNF4A DNA FP inactive, CRFBP-R2 agonist inactive and TPT1 inh inactive.
`COc1ccc2[nH]c(=O)cc(C(=O)O)c2c1` gave IDE inh inactive, IDE act inactive, HNF4A DNA FP inactive, CRFBP-R2 agonist inactive and TPT1 inh inactive.
Screening CCN(CC)CCCNc1ccc2ncn3c4ccc(O)cc4c(=O)c1c23 returned IDE act inactive, HNF4A DNA FP inactive and CRFBP-R2 agonist 215.
COc1ccccc1NC(=O)Cn1nc(Cc2cccnc2)c2ccccc2c1=O was read as IDE inh inactive, IDE act inactive, HNF4A DNA FP inactive, CRFBP-R2 agonist inactive and TPT1 inh inactive.
Screening COc1c(Cl)cc(C(=O)Nc2cccnc2)cc1Cl returned HNF4A DNA FP inactive and CRFBP-R2 agonist inactive.
For COc1cc(/C=C(\NC(C)=O)C(=O)Nc2cccc(O)c2)ccc1OC(C)=O the results were IDE inh inactive, IDE act inactive, HNF4A DNA FP 37, CRFBP-R2 agonist inactive and TPT1 inh inactive.
`Cn1cc([C@]2(O)C(=O)Nc3ccc(F)cc32)c2ccccc21` gave HNF4A DNA FP inactive.
For C=CCOC(=O)C1=C(C)OC(N)=C(C#N)C1c1ccc2c(c1)OCO2 (configuration not stated) the results were IDE inh inactive, IDE act inactive, HNF4A DNA FP inactive, CRFBP-R2 agonist inactive and TPT1 inh inactive.
For CC(C)OC(=O)c1c2c(n3ccccc13)C(=O)c1ccccc1C2=O the results were IDE inh inactive, IDE act inactive, HNF4A DNA FP inactive, CRFBP-R2 agonist 182 and TPT1 inh inactive.
`Oc1ccccc1N=N/C(=N/Nc1ccccc1O)c1ccccc1` gave IDE inh inactive, IDE act inactive, HNF4A DNA FP inactive, CRFBP-R2 agonist inactive and TPT1 inh inactive.
